About 6,200 (1.7%) of roughly 360,000 compounds were called active. The full list was thinned out, with actives kept by preference. Values without a mark were called inactive.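 Rule for the calls: active = inhibition of at least 50% at 20 µM; inactive = the rest.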
Experiment: inhibition of PEG-3 promoter activity – cell-based, HeLa, luciferase luminescence, primary screen (AID 588405)
Conditions: HeLa PEG-Prom luciferase reporter, overnight, at 20 µM, hits give high values
In the case of `Cn1c(=O)c2c(-c3cccc(Br)c3)c(C#N)c(N)nc2n(C)c1=O`, the inhibition is reported as 7.56%.
Molecule `COc1ccc(N(C)C(=O)CCS(=O)(=O)c2cccc3nsnc23)cc1` has an inhibition of -4.4%.
For `CCCC[C@@H]1CN=C(N)N1CCc1cccc(F)c1`, the inhibition was 2.77%.
For `CC(C)(C)CC(C)(C)NCC(O)COCCOc1ccc(Br)cc1` (stereo not drawn), the inhibition was 103% (active).
`CC1(Oc2ccccc2-c2ccno2)CCN(Cc2ccc(-c3ccccc3)o2)C1` (stereo not drawn) gave an inhibition of 0.4%.
In the case of `CCOC(=O)/C=c1\s/c(=C\c2ccc(C#N)cc2)c(=O)n1CC(=O)Nc1cccc(C)c1C`, the inhibition is reported as 57.2% (active).
With `O=C(COC(=O)C12CC3CC(CC(O)(C3)C1)C2)NC12CC3CC(CC(C3)C1)C2` the inhibition was 9.7%.
With `CN1CCC(OC(=O)COc2ccc(Cl)cc2Cl)CC1` the inhibition was 3.36%.
With `CCOC(=O)C1(C)CCCN(C(=O)c2ccc(N(C)C)cc2)C1` (stereo not drawn) the inhibition was 0.13%.
For `O=C(Nc1ccccc1)C1CCN(C(=O)c2ccc(Br)cc2)CC1`, the inhibition was -7.9%.
Molecule `Cc1ccc(COc2ccc(C(=O)NN)cc2)cc1` has an inhibition of -58.5%.
For `CC(=O)c1ccc(Nc2nc(C(N)c3ccccc3Cl)cs2)cc1` (stereo not drawn), the inhibition was -22.8%.
For `CC1CCCCC1NC(=O)/C(C#N)=C/C=C/c1ccccc1[N+](=O)[O-]` (stereo not drawn), the inhibition was 111% (active).
`COC(=O)c1ccc2nc(C3CCCCC3)c(Cc3cccc(F)c3)n2c1` showed an inhibition of -20.6%.
Work on `CCCc1cc(=O)[nH]c(SCC(=O)N2C(C)CCCC2C)n1` (stereo not drawn) yielded an inhibition of 0.43%.
`CCS(=O)(=O)N1CCC(C(=O)N2CCN(c3ccccc3)CC2)CC1` showed an inhibition of -2.59%.
Molecule `CCc1ccc([C@@H]2CC(=O)[C@@H]3CN(S(=O)(=O)c4ccc(C)cc4)[C@H](c4ccc(Cl)cc4)C[C@@H]3N2S(=O)(=O)c2ccc(C)cc2)cc1` has an inhibition of 15.4%.
`O=C(Nc1cccnc1)c1ccc(Cl)cc1[N+](=O)[O-]` showed an inhibition of -0.43%.
`CCOc1nc(NCCN2CCOCC2)nc(Nc2ccc(C)cc2)n1` showed an inhibition of 5.29%.
`O=[N+]([O-])c1ccc(CN2CC(N3CC=CC3)CS2(=O)=O)cc1` (stereo not drawn) showed an inhibition of -12%.
In the case of `COc1cccc(CNCCc2c[nH]c3ccccc23)c1OCc1ccccc1F`, the inhibition is reported as 92.7% (active).
In the case of `Nc1cc(=O)c2[nH]cnc2[nH]1`, the inhibition is reported as -0.63%.
For `CCOC(=O)/C=C/C(=O)OCC(=O)NC(c1ccccc1)c1ccccc1`, the inhibition was 66.3% (active).
For `NC(c1ccccc1)c1csc(NC(=O)Nc2cccc(C(F)(F)F)c2)n1` (stereo not drawn), the inhibition was 113% (active).
In the case of `CC(=O)Nc1cnc(-c2ccc(O)cc2C)cn1`, the inhibition is reported as -46.9%.
In the case of `O=C(Nc1cc(Br)ccc1F)c1nc[nH]c1C(=O)NCc1ccccc1`, the inhibition is reported as 2.41%.
For `Cc1ccccc1Cn1c(C)c(C(=O)NCc2cccc(C(F)(F)F)c2)sc1=O`, the inhibition was -0.27%.
`O=S1(=O)C[C@@H](N2CCN(CCO)CC2)[C@H](COCc2ccccc2)N1` gave an inhibition of -0.57%.
For `COc1ccc(NC(=O)c2cn(-c3ccccc3)nc2SC)cc1`, the inhibition was -78.1%.
`COc1ccc(-c2ccc(OC(=O)NC3CCS(=O)(=O)C3)cc2)cc1` (stereo not drawn) gave an inhibition of -160%.
Molecule `COc1ccc(-c2csc(C(O)c3cccc(Cl)c3)n2)cn1` (stereo not drawn) has an inhibition of -7.77%.
`CCCOc1ccc(F)cc1-c1cc(C(=O)Nc2ccc(F)c(Cl)c2)[nH]n1` showed an inhibition of 25.8%.
Work on `Cc1c(-c2ccccc2)nc(N)c(C#N)c1-c1cccs1` yielded an inhibition of 12.9%.
In the case of `N#Cc1ccc(-c2ccc3nccn3c2)cc1`, the inhibition is reported as -24.7%.
`COc1ccccc1/C=C/C=N/NC(=O)CN1CCN(Cc2ccccc2)CC1` showed an inhibition of 3.31%.
Work on `O=S1(=O)CC(N2CCC(Cc3ccccc3)CC2)CN1Cc1ccccc1` (stereo not drawn) yielded an inhibition of -15.6%.
In the case of `O=c1[nH]c(=S)[nH]c(O)c1/C=C1\C=Nc2ccccc21`, the inhibition is reported as 60.8% (active).
With `COc1ccc(/C(C)=N/N2CCOCC2)c(O)c1` the inhibition was -9.18%.
For `COc1ccc(C(=O)/C=C/c2ccc(-c3ccccc3)cc2)cc1CSCC(=O)O`, the inhibition was 98.8% (active).
In the case of `O=C(COC(=O)c1ccc(O)cc1O)NC(=O)c1ccccc1`, the inhibition is reported as 19.7%.
For `CN1CCN(c2ccc(NC(=O)c3ccc4c(c3)[nH]c(=O)n4Cc3ccc(F)cc3)cc2)CC1`, the inhibition was 24.3%.
`O=C(Nc1cccc(C(F)(F)F)c1)c1ccc(N2CCNCC2)c([N+](=O)[O-])c1` showed an inhibition of 22.1%.
With `CCCCNc1c(-c2ccc(OC)c(Sc3ccc(OC)cc3)c2)nc2ccc(Cl)cn12` the inhibition was -44%.
For `COc1cc(NS(=O)(=O)c2ccc3ccccc3c2)c2ncccc2c1`, the inhibition was 54.5% (active).
Molecule `CC(C)Oc1ccc(CN2CCC2(C)C(=O)NCc2ccc(C(F)(F)F)cc2)cc1` (stereo not drawn) has an inhibition of 14.4%.
For `O=C(NNc1c2ccccc2nc2ccccc12)c1cc2ccccc2cc1O`, the inhibition was 74.7% (active).
In the case of `O=C(NCC12CC3CC(C1)CC(CNC(=O)N1CCCC1)(C3)C2)N1CCCC1`, the inhibition is reported as 18.2%.
Work on `CC1(Cc2cccc(C#N)c2)C(=O)Nc2ccc(-c3cccc(C(F)(F)F)c3)cc21` (stereo not drawn) yielded an inhibition of 37%.
In the case of `CCCn1c2ccccc2c2cnn(CC(=O)NCCCN3CCCCC3CC)c(=O)c21` (stereo not drawn), the inhibition is reported as 17.1%.
With `Cc1ccc(S(=O)Cc2ccc(C(=O)N3CCN(C4CCCCC4)CC3)o2)cc1` (stereo not drawn) the inhibition was 24.1%.
`COc1ccc(-c2cc(-c3ccc(N)cc3)nc(N)c2C#N)cc1OC` gave an inhibition of 28.4%.
Molecule `FC(F)(F)Oc1ccccc1C(c1nnnn1C1CCCCC1)N1CCN(C/C=C/c2ccccc2)CC1` (stereo not drawn) has an inhibition of -12.9%.
Molecule `COc1ccc(C(=O)N2CCCCC2c2cc(C(=O)Nc3ccc(F)c(Cl)c3)no2)cc1` (stereo not drawn) has an inhibition of 11.5%.
Work on `COc1cccc(-c2cc3nc(NCCOc4ccccc4Cl)n(C)c(=O)c3s2)c1` yielded an inhibition of -22%.
For `CN(Cc1ccccc1F)C(=O)C(Cc1ccccc1)NC(=O)c1ccccc1` (stereo not drawn), the inhibition was 53.2% (active).
For `O=C(CC[C@H]1O[C@@H](n2ccc(=O)[nH]c2=O)[C@H](O)[C@@H]1O)N[C@H](Cc1ccccc1)C(=O)NCc1ccco1`, the inhibition was 8.94%.
`CCOC(=O)C1=C(CCc2ccccc2)NC(=O)NC1c1ccc2ccccc2c1` (stereo not drawn) gave an inhibition of 40.3%.
For `Cc1ccc(C)c(N2CCN(C(=O)CCCn3c(=O)c4cccn4c4cccnc43)CC2)c1`, the inhibition was 34.6%.
In the case of `CCCC(=O)NC(C)C(c1cccs1)N1CCN(c2ccccc2)CC1` (stereo not drawn), the inhibition is reported as 7.84%.
Molecule `COCCNc1nc(Nc2ccccc2Cl)c2sc(-c3ccccc3)cc2n1` has an inhibition of 5.82%.
In the case of `CC(C)c1cccc(-c2csc(C(O)c3ccccc3)n2)c1` (stereo not drawn), the inhibition is reported as -103%.
Molecule `COc1ccc(S(=O)(=O)NC(=O)C2(C)CCN2C(=O)c2ccccc2CCc2ccccc2)cc1` (stereo not drawn) has an inhibition of -1.34%.
For `Cc1ccc(CN2CCC(N3CCC(C(=O)NCC4CCCO4)CC3)CC2)o1` (stereo not drawn), the inhibition was -0.4%.
For `COc1cc(SC#N)ccc1N=Cc1c(C)[nH]n(-c2ccc(C)cc2)c1=O`, the inhibition was 80.8% (active).
With `Cn1c(Nc2ccc(F)cc2)nc2cc(-c3ccsc3)sc2c1=O` the inhibition was -53.6%.
In the case of `COc1cccc(CNc2nc(NCc3cccs3)nc3ccsc23)c1`, the inhibition is reported as 57.2% (active).
`CN(Cc1ccc(F)cc1)C(=O)CN1C(=O)c2ccccc2S1(=O)=O` showed an inhibition of 1.25%.
With `CCOc1cc(N2CCOCC2)c(OCC)cc1NC(=O)COc1cccc2cccnc12` the inhibition was 109% (active).
`Cc1cccc(C)c1-n1nnnc1C(CCc1ccccc1)N1CCN(C/C=C/c2ccccc2)CC1` (stereo not drawn) showed an inhibition of 4.21%.
`Cc1ccc(F)c(S(=O)(=O)NC(=O)C2(C)CCN2C(=O)c2ccco2)c1` (stereo not drawn) showed an inhibition of -1.32%.
Work on `COc1ccc(NC(=O)c2sc3nc(C)nc(N4CCN(c5ccccn5)CC4)c3c2C)c(OC)c1` yielded an inhibition of 30.7%.
`CCN(CC)C(=O)CC(c1ccc2c(c1)OCO2)c1c(OC)cc(OC)c2c(-c3ccccc3)cc(=O)oc12` (stereo not drawn) gave an inhibition of 7.97%.
Molecule `CC(=NNC(=S)N1CCCCCC1)c1ccccn1` has an inhibition of -62.9%.
Work on `COc1ccc(NC(=O)c2sc(=O)n(Cc3ccc(S(=O)(=O)N(C)C)cc3)c2C)cc1` yielded an inhibition of 2.16%.
With `O=C(/C=C/[C@H]1O[C@@H](n2ccc(=O)[nH]c2=O)[C@H](O)[C@@H]1O)NCc1ccccn1` the inhibition was 12.5%.
In the case of `C/C(=N\NC(=O)Cc1ccccc1[N+](=O)[O-])c1cccnc1`, the inhibition is reported as 17.7%.
`COc1ccc(NC(=O)C2Cc3c(-c4ccc(Cl)cc4)ccnc3O2)cc1` (stereo not drawn) showed an inhibition of 22.6%.
In the case of `CCCCc1ccc(S(=O)(=O)NC(=O)C2(C)CCN2C(=O)c2ccccc2)cc1` (stereo not drawn), the inhibition is reported as 0.57%.
Molecule `OCCN1CCN(c2ncnc3c2ncn3[C@H]2CN(Cc3ccco3)C[C@@H](CO)O2)CC1` has an inhibition of -0.36%.
In the case of `C=C(C)C(=O)O[C@H]1C/C(C)=C\C(=O)/C=C(\C)[C@H](O)[C@@H]2OC(=O)C(=C)[C@@H]21`, the inhibition is reported as 94.4% (active).
Molecule `CC1(C(=O)NS(=O)(=O)Cc2cccc(Cl)c2)CCN1C(=O)Cc1ccc(Cl)cc1Cl` (stereo not drawn) has an inhibition of -1.37%.
`CCCOc1ccc(Cl)cc1Nc1nc(NCCO)nc(N2CCCC2)n1` gave an inhibition of 9.9%.
For `CCCC(=O)N1CCC1(C)C(=O)NS(=O)(=O)c1ccc(Cl)cc1` (stereo not drawn), the inhibition was 3.54%.

From PubChem BioAssay AID588405 (Sanford-Burnham Center for Chemical Genomics, 2011)
